Assay outcomes: PubChem, National Center for Advancing Translational Sciences (NCATS)
The sample as a whole holds a higher share of hits than the screen did.
12-LOX inh – inhibitors of human 12S-lipoxygenase ALOX12; 580,000 compounds, 1.1% hits; P18054; purified 12hLO, xylenol orange hydroperoxide absorbance; Potency, µM (series often up to 108 µM), for the others: at the highest dose activity change, negative = inhibition, hits mostly inhibitors; note: potency is the fitted concentration of half-maximal effect
Target sequence (P18054 whole entry, looked up): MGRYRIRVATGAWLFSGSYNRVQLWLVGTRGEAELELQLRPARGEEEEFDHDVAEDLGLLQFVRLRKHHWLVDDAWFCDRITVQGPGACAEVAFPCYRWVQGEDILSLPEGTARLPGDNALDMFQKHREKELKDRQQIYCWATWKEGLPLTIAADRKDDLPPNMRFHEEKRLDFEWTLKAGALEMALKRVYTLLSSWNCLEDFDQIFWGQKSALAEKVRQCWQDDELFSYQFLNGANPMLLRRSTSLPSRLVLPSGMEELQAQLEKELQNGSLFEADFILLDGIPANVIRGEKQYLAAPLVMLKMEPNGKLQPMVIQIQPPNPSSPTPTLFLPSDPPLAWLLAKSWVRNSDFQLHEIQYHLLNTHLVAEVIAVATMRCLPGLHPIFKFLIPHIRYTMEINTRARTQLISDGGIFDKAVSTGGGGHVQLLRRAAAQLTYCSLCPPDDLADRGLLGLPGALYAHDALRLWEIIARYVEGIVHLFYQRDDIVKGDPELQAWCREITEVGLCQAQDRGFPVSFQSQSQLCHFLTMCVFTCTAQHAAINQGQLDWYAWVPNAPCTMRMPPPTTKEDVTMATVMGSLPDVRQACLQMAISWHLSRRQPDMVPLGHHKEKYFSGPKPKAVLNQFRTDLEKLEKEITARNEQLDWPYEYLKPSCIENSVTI
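Hydroperoxide product was detected by ferrous iron/xylenol orange as the 573 to 405 nm absorbance ratio. Arachidonic acid at 40 uM (final) was turned over for 30 min at room temperature by 150 nM human 12hLO, pH 7.0 Hepes buffer, after 15 min compound preincubation.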
HT1080 IDH1KD tx – kills HT-1080 cells with IDH1 knockdown; HT-1080 IDH1 knockdown viability, ATP luminescence, 48 h; Potency, µM (highest dose often 46.1 µM), for inactives: at the top dose activity, negative = toxicity, hits mostly cytotoxic; 360,000 compounds, 2% hits; AID 686971;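 note: potency is the fitted concentration of half-maximal effect; 0% = DMSO wells and -100% = cell-free medium wells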
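CellTiter-Glo luminescence after 48 h compound exposure at 37 degrees C of IDH1-knockdown HT-1080 cells in 5% FBS RPMI. %Activity scaled between DMSO wells and cell-free media wells, with curves fitted and assigned curve classes.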
HT1080-NT tox – kills 2HG-producing HT-1080-NT fibrosarcoma cells; Potency, µM (highest dose often 46.1 µM), for the others: at the top dose activity, negative = less viability, hits mostly cytotoxic; HT-1080-NT fibrosarcoma viability, CellTiter-Glo ATP luminescence, 48 h; 360,000 compounds, 1.6% hits;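 note: NT is the 2HG producing partner of a matched IDH1 knockdown line; potency is the fitted concentration of half-maximal effect; 0% = DMSO-treated cells and -100% = media-only wells without cells; nearly all actives have a fitted effect of over 55% in size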
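A 48-hour cytotoxicity screen used HT-1080-NT cells plated 2 hours before compound delivery. ATP-based CellTiter-Glo luminescence measured viability, normalized to DMSO and no-cell controls.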
IL-1B inflam inh – inflammasome signaling inhibition, IL-1 beta readout; THP-1 LPS/ATP IL-1B secretion, AlphaLISA, 16 h; stronger effect = lower value; 360,000 compounds, 4.7% hits; activity change, % at 57.5 µM; AID 743279; in the data active = activity change below about -50%; inconclusive = mostly about -30% to -49%
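THP-1 cells pretreated 1 hr with compounds (up to 57.5 uM final), then stimulated with LPS (250 ng/mL final) plus ATP (1.25 mM final); secreted IL-1B measured by AlphaLISA after 16 hr, decreased signal indicating inhibition.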
TDP1 cell noCPT – qHTS for Inhibitors of human tyrosyl-DNA phosphodiesterase 1 (TDP1): qHTS in cells in absence of CPT. DT40 Tdp1-/- hTDP1 cells, no CPT, ATP luminescence, 48 h. Potency, µM (highest dose often 46.2 µM), inactives show at the top dose activity change, negative = growth inhibition, most hits filed as inhibitors. 420,000 compounds, 15% hits. AID 686978, 2013; note: potency is the fitted concentration of half-maximal effect; nearly all actives have a fitted effect of over 55% in size
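Cells were dispensed at 400 per well, compounds added by pin tool, plates incubated ≥48 hr at 37 °C, then CellTiter-Glo added for 30 min at room temperature before luminescence reading. Line: DT40 Tdp1-/- complemented with hTDP1; camptothecin omitted.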
DT40 TDP1 CPT – growth inhibition of DT40 Tdp1-/-;hTDP1 cells with camptothecin (screen for TDP1 inhibitors); AID 686979; 420,000 compounds, 12% hits; Potency, µM (doses to about 46.2 µM), inactives show at the highest dose activity change, negative = growth inhibition, usual class: inhibitors; chicken DT40 Tdp1-/-;hTDP1 cells + 20 nM CPT, ATP luminescence, 48 h; note: potency is the fitted concentration of half-maximal effect; nearly all actives have a fitted effect of over 55% in size
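Chicken DT40 Tdp1-/- cells stably complemented with human TDP1 were seeded at 400 cells/well in medium containing 20 nM camptothecin, exposed to pin-transferred compounds, and grown at 37 °C for at least 48 hr. Viability was read as ATP luminescence.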
The depositor's hits bear a star; ? = inconclusive; . = not tested or not shown; [ ] = remark or other dose. Unless noted, calls come from the whole dose curve; as a rule, active = well fitted curve in the direction sought with a large enough effect; inconclusive = small, poorly fitted or top-dose-only effect, or another doubt; inactive = no such curve, though single readings can be large; an effect the other way counts as inactive or inconclusive. Unless noted, % is set by controls: 0 for no effect and ±100 for the full control effect.

SMILES	12-LOX inh	HT1080 IDH1KD tx	HT1080-NT tox	IL-1B inflam inh	TDP1 cell noCPT	DT40 TDP1 CPT
CCn1c(=O)cc(SCC(=O)Nc2cccc(SC)c2)c2ccccc21	-3.5%	-13.9%	-11.5%	-9.3	?	-25.4%
c1ccc(N=Nc2ccc3cccccc2-3)cc1	84.0%	-20.6%	-15.5%	-93.1*	?	-26.5%
CC(C)(C)OC(=O)N1CCC(c2c(C(=O)N3CCc4ccccc4C3)cnn2-c2ccc(Cl)cc2)CC1	3.4%	.	.	.	?	?
Cc1cccc(/C=C/C(=O)c2cc3ccccc3o2)c1	-0.6%	.	.	.	.	.
Cc1cc(-n2c(C)nc3ccccc3c2=O)ccc1NC(=O)c1cccc([N+](=O)[O-])c1C	-15.1%	.	.	.	6.51µM*	13µM*
CCc1nc(CN2CCCC(C(=O)c3ccc4c5c(cccc35)CC4)C2)c(C)[nH]1 (stereo not drawn)	6.8%	16.4µM*	14.6µM*	-99.9*	16.4µM*	?
CC[C@]12c3[nH]c4ccc(OC)cc4c3CCN1C(=O)C(CC(=O)NCC13CC4CC(CC(C4)C1)C3)C[C@@H]2C(=O)N1CCN(C(=O)c2ccco2)CC1 (stereo partly drawn)	.	?	-29.2%	-54.8*	8.2µM*	11.6µM*
COc1ccc(CCN2C(=O)c3oc4ccc(F)cc4c(=O)c3C2c2ccc(C(C)(C)C)cc2)cc1 (stereo not drawn)	4.7%	.	.	.	3.26µM*	?
CC1(C)N=C(N)N=C(N)N1c1ccc(OCC(=O)N2CCOCC2)cc1	-9.8%	6.51µM*	23.1µM*	-12.4	?	?
COC(=O)c1cc(Nc2cc(C)c3c(O)cccc3n2)cc(C(=O)OC)c1	-20.1%	-13.3%	-26.0%	-20.8	13µM*	20.6µM*
COc1cccc(C(=O)Nc2ccccc2N2CCCC2)c1	?	0.1%	3.1%	-17.5	?	18.4µM*
Cc1ccc(C)c(C(C)NC(=S)NCc2ccc(F)cc2)c1 (stereo not drawn)	?	?	?	40.0	?	23.1µM*
CC1(c2ccc(Cl)cc2)NC(=O)N(CC(=O)NCc2ccc(F)cc2)C1=O (stereo not drawn)	5.3%	-11.0%	-11.6%	-13.6	-15.3%	6.7%
Cn1cc(/C=C/C(=O)N2CCCC(C(=O)c3ccc(C(C)(C)C)cc3)C2)cn1 (stereo not drawn)	5.8%	3.3%	3.6%	15.5	?	?
O=C(COc1ncnc2ccccc12)Nc1ccc(Oc2ccccc2)cc1	-3.6%	.	.	.	.	.
CCOc1ccc(-n2nnc3c(=O)n(CC(=O)NCc4ccco4)cnc32)cc1	13.0%	-0.1%	11.1%	-0.4	0.4%	-21.7%
Brc1cccc(-c2nc3ccccc3o2)c1	6.9%	.	.	.	.	.
CCN(CC)C(=O)C1=C(C)N(Cc2ccc(F)cc2)C(=O)C(CC(=O)NC(c2ccccc2)c2ccccc2)C1 (stereo not drawn)	?	-0.1%	-0.6%	?	20.6µM*	?
Cc1ccc(NC(=O)c2cc(S(=O)(=O)NCC3CCCO3)ccc2F)cc1 (stereo not drawn)	13.4%	-0.8%	-2.4%	0.6	?	?
Cc1cc(NC(=O)CSc2nnc(-c3ccoc3C)o2)no1	0.0%	6.31µM*	11.2µM*	17.9	?	?
Cc1ccc(OCCC(=O)Nc2c(C)nn(C)c2C)cc1C	-2.8%	.	.	.	.	.
O=C(NCC1CCCO1)c1ccccc1-c1nc(-c2ccc(Cl)cc2)no1 (stereo not drawn)	-14.5%	0.0%	-13.5%	-27.4	18.4µM*	18.4µM*
CC(O)c1nc2ccccc2n1Cc1ccccc1 (stereo not drawn)	?	-1.5%	-1.3%	10.7	4.2%	-18.1%
O=C(NCc1ccco1)C1Cc2ccccc2CN1C(=O)c1ccco1 (stereo not drawn)	-9.7%	-1.1%	10.9%	?	?	-3.9%
CC(=O)c1cc(CN2CCC(n3nccc3NC(=O)Cc3ccccc3)CC2)cs1	18.4%	.	.	.	.	.
SMILES	12-LOX inh	HT1080 IDH1KD tx	HT1080-NT tox	IL-1B inflam inh	TDP1 cell noCPT	DT40 TDP1 CPT
O=C(c1ccc(COc2ccc(Cl)cc2)cc1)N1CCCCC1	0.3%	-9.4%	-6.9%	-62.9*	?	?
Cc1ccc(-c2c[n+](Cc3ccc(Cl)cc3)c3n2CCC3)cc1	98.0%	?	?	-84.7*	3.66µM*	4.11µM*
CC/C=C/C(=O)OCc1ccc(C(N)=O)cc1	7.0%	.	.	.	.	.
O=c1oc2cc(S(=O)(=O)N3CCOCC3)ccc2n1Cc1ccc(Cl)cc1	-13.1%	.	.	.	.	.
CC(=O)N1c2c(cc(Br)cc2S(=O)(=O)N2CCOCC2)CC1C (stereo not drawn)	0.0%	1.9%	9.0%	-4.5	-12.0%	-3.6%
CCN1C(=O)c2ccccc2Sc2ccc(NC(=O)COc3ccc(Cl)cc3)cc21	-6.0%	.	.	.	18.4µM*	16.4µM*
Cc1ccccc1NC(=O)CCN1CCCCCC1	-12.9%	5.2%	15.9%	-21.2	-19.4%	-4.2%
O=C(Nc1cc(C(F)(F)F)ccc1N1CCCCC1)c1ccc(Br)o1	9.3%	0.7%	1.5%	-3.6	?	18.4µM*
c1cncc(-c2cnc([C@@H]3COCCN3Cc3ncc[nH]3)[nH]2)c1	59.5%[176 µM]	.	.	.	.	.
O=C1CCN(CCc2ccccc2)CCN1[C@H](COc1ccccc1)Cc1ccccc1	?	?	?	?	11.2µM*	29.1µM*
CC1=C(C(=O)N2CCCCCC2)CC(CC(=O)NC(c2ccccc2)c2ccccc2)C(=O)N1CCC1=CCCCC1 (stereo not drawn)	-19.1%	?	?	?	16.4µM*	20.6µM*
CN(C)Cc1cccc(-c2cc3c(ccn3Cc3ccncc3)c(N3CCOCC3)n2)c1	16.9%[176 µM]	.	.	.	.	.
COc1cccc(CCC2CCCNC2)c1 (stereo not drawn)	29.7%	.	.	.	.	.
Cc1ccc(CNC(=O)c2cnn3c(C)c(Cc4c(F)cccc4Cl)c(C)nc23)cc1	-0.7%	.	.	.	?	14.6µM*
O=C(NCCc1c[nH]c2ccccc12)C(=O)NCC1OCCCN1S(=O)(=O)c1ccccc1 (stereo not drawn)	-3.4%	-12.8%	-0.8%	-0.1	16.4µM*	-78.8%
COc1ccccc1CNC(=O)c1cc(C)nc2ccccc12	-1.2%	0.4%	1.1%	7.5	?	-29.7%
CCN(CC(=O)Nc1cc(Cl)ccc1C)C(=O)CCS(=O)(=O)c1ccc(Cl)cc1	6.8%	0.5%	3.9%	-29.5	?	18.4µM*
COc1ccccc1Cc1c(-c2cccc(Br)c2)nc2ccc(Br)cn12	?	?	?	11.8	?	?
CCC/C=C/c1ccc(CN2C(C)C(=O)N(Cc3cn(CCC4OCCCO4)nn3)CCS2(=O)=O)cc1 (stereo not drawn)	?	-14.5%	-18.9%	-24.3	13µM*	?
CC(C)(C)OC(=O)NCc1ccc(CNC(=O)c2[nH]cnc2C(=O)N[C@@H](Cc2ccccc2)C(=O)OC(C)(C)C)cc1	3.5%	-0.6%	-12.4%	?	20.6µM*	18.4µM*
